Bioassay records (PubChem BioAssay)
CYP2C19 inh – inhibitors of human CYP2C19; inhibition, % at 5 µM; 21% of 96,000 active; P33261; CYP2C19 Supersomes, luciferin-H EGE luminescence, 30 min; AID 778;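 active = CYP2C19 inhibition above a set limit at 5 µM in the primary screen, cut at about 50% in these data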
Target sequence (P33261 whole entry, looked up): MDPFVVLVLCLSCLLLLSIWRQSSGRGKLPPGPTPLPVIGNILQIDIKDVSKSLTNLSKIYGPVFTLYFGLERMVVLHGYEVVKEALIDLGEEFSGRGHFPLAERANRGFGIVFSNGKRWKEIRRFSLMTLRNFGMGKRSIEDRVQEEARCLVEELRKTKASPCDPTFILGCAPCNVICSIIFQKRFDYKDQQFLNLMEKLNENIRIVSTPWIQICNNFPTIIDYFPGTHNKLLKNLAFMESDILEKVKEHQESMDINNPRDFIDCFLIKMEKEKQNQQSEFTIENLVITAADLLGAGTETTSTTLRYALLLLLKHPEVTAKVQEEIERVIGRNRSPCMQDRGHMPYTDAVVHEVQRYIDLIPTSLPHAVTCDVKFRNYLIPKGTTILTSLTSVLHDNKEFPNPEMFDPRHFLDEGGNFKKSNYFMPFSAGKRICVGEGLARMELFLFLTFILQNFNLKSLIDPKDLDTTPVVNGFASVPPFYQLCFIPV
CYP2C9 inhib – blocks human cytochrome P450 2C9; inhibition, % at 5 µM; CYP2C9 Supersomes, luciferin-H conversion, luminescence; 20% of 96,000 active; P11712;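 active = blocking of liver enzyme CYP2C9 beyond about 50% at 5 µM, limit read from the data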
CYP2C19 act – cytochrome P450 2C19 (human) activation; activation factor at 5 µM; AID 1025; P33261; 96,000 tested, under 10 active; recombinant CYP2C19, luciferin-H EGE luminescence; active compounds read high; 0 = fully inhibited enzyme, 1 = untreated enzyme;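 active = activation factor of at least 2 at 5 µM in the primary screen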
Cav32 inh – blocks human Cav3.2 T-type calcium channel | B-score at 10 µM | Cav3.2-expressing cells, Fluo-4 calcium fluorescence FDSS; active compounds read low | 4% of 100,000 active | O95180;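 active = single-dose well whose peak fluorescence ratio is a statistical outlier from its plate by either plate-standardised score or position-corrected B-score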
CYP2C9 act – CYP2C9 (human) activation | P11712 | recombinant CYP2C9, luciferin-H conversion, luminescence; active compounds read high; factor 1 = untreated enzyme, 0 = blocked | activation factor at 5 µM | 1.4% of 96,000 active;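 active = activation factor of 2 or more for CYP2C9 at a 5 µM dose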
Each line names hits and unclear results; the compound was inactive in the other large screens. Rows were chosen to be rich in hits. Some 27% of all compounds tested hit in one or more screens of this group.

CCOc1cccc(C(=O)Nc2nc(-c3ccc(S(=O)(=O)N4CCOCC4)cc3)cs2)c1	CYP2C9 inhib 65
CCn1c(O)c(/C=N/n2cnnc2)sc1=S	CYP2C19 inh 62, CYP2C9 inhib 54
O=C(Oc1ccccc1N1C(=O)C2CCCCC2C1=O)c1ccc(Cl)cc1 (stereo not given)	none
Cc1ccc(C(=O)c2coc3ccc(O)c(CN4CCN(C)CC4)c23)cc1	CYP2C19 inh 78.5
COc1ccc(S(=O)(=O)N(C)CC(=O)N2CCC(C(N)=O)CC2)cc1Cl	CYP2C9 act 2
CS(=O)(=O)n1nc(OC(=O)c2cccs2)cc1N	none (no result: CYP2C19 inh, CYP2C9 inhib, CYP2C19 act, CYP2C9 act)
COCCNc1c(-c2ccc(O)cc2)nc2ccc(Cl)cn12	none (no result: CYP2C19 inh, CYP2C9 inhib, CYP2C19 act, CYP2C9 act)
CC1CCC(NC(=O)c2ccc3nc[nH]c3c2)CC1 (stereo not given)	none
CCc1ccc(NC(=O)COn2nnc3ccc(S(=O)(=O)N(C)C)cc32)cc1	CYP2C19 inh 82.4, CYP2C9 inhib 81.5
[O-][N+]12CCN(CC1)c1ccccc12	none
CCN(CC)C(=O)c1sc2nc(N3CCOCC3)c3c(c2c1N)CCCC3	CYP2C9 inhib 52
O=C(NCCc1ccc(Cl)cc1)C1CCN(S(=O)(=O)c2cccs2)CC1	CYP2C19 inh 84, CYP2C9 inhib 79, Cav32 inh -6.7
CCn1c(SCC(=O)OC(C)C)nnc1-c1cccc(Cl)c1	CYP2C19 inh 55
CN1CCC(=NNC(=O)C(=O)NC(C)(C)C)CC1	CYP2C9 inhib 55.4
CCOC(=O)c1c(-c2ccc(C)o2)csc1NC(=O)COC(=O)c1ccc(NC(N)=O)cc1	CYP2C9 inhib 91
Cc1cc(C(=O)N2CCCCCC2)cs1	CYP2C19 inh 58
CSc1nc(SCC(=O)NCc2ccco2)c2c3c(sc2n1)CN(C)CC3	none (no result: CYP2C19 inh, CYP2C9 inhib, CYP2C19 act, CYP2C9 act)
Cc1cc(-c2n[nH]c(=S)o2)c(C)n1-c1ccccc1	none
O=C(CSCc1ccc(F)cc1)Nc1ccccc1	CYP2C19 inh 94
O=C(/C=C/c1cccc(Cl)c1)NCc1cccs1	none
CC1CN(C(=O)CN2C(=O)c3ccccc3S2(=O)=O)CC(C)O1 (stereo not given)	none
COc1ccc(S(=O)(=O)N(C)CC(=O)NCc2cccnc2)cc1Cl	CYP2C19 inh 54
O=C(O)C1CCCCC1C(=O)Nc1cccc(Cl)c1Cl (stereo not given)	none
CC(=O)Nc1cccc(C(=O)OC(C(=O)c2ccc(C)cc2)c2ccccc2)c1 (stereo not given)	CYP2C9 inhib 76
NC(=O)C1(N2CCCCC2)CCN(C(=O)c2cccs2)CC1	none
COc1ccc(-c2c3c(nc4sc5c(Cl)nc(C)nc5c24)CCC3)cc1	CYP2C9 inhib 57.9, Cav32 inh 3.68
CCCCNC(=O)CC1C(=O)N(Cc2ccccc2)C(C)c2nc3ccccc3n21 (stereo not given)	CYP2C19 inh 71.4
O=C(Nc1ccc(Cl)c(Cl)c1)c1csc(-c2ccccc2)n1	none (no result: Cav32 inh)
CCn1nnc(NC(=O)CSc2ccc(Cl)cc2)n1	none
O=S(=O)(c1ccc(Cl)cc1)N1CCC(n2cnc3cc(C(F)(F)F)ccc32)CC1	none (no result: CYP2C19 inh, CYP2C9 inhib, CYP2C19 act, CYP2C9 act)
CSc1oc(-c2ccco2)nc1S(=O)(=O)c1ccccc1	CYP2C9 act 2.9
Cc1cccc(-c2cc(C(=O)NCCCn3ccnc3)c3ccccc3n2)c1	CYP2C19 inh 87, CYP2C9 inhib 100
Nc1nc(SCC(=O)Nc2ccccc2Sc2ccc(Cl)cc2)n[nH]1	CYP2C19 inh 100, CYP2C9 inhib 99, Cav32 inh -5.9
CCN1CCN(Cc2cc(=O)oc3ccc(Cl)cc23)CC1	none
COc1ccc(C(=O)NNC(=O)CN2CCC(n3nnc4cc(C(F)(F)F)ccc43)CC2)cc1	none
O=C(COC(=O)CN1C(=O)c2ccccc2C1=O)Nc1ncc(Cl)cc1Cl	none (no result: Cav32 inh)
COc1ccc(C2C(=O)N(C3CCCCC3)CC(=O)N2C2CCCCC2)cc1 (stereo not given)	CYP2C9 inhib 52.7
COC(=O)c1ccc(-c2sc3nc(N4CCOCC4)c4c(c3c2N)CCCC4)o1	CYP2C19 inh 57, CYP2C9 inhib 55
Cn1cccc1Cc1nnc(SCC(=O)Nc2cccc(F)c2)n1-c1ccc(F)cc1	Cav32 inh -7.32
C=CCn1c(SCc2cccnc2)nnc1-c1ccncc1	none
O=C(O)C1CCCCC1C(=O)NCCc1ccc(Cl)cc1 (stereo not given)	CYP2C19 inh 75 (no result: Cav32 inh)
Cn1c(N)c(C(=O)COC(=O)C2(c3ccc(Cl)cc3)CCCC2)c(=O)n(C)c1=O	CYP2C19 inh 58
CC(C)NC(=O)c1ccc2c(=O)n(C3CCCC3)c(=S)[nH]c2c1	none
CCOC(=O)c1sc2cccc(F)c2c1N	none
CC1(O)C(=O)C=C2C=C(c3ccsc3)OC=C2C1=O (stereo not given)	none (no result: CYP2C19 inh, CYP2C9 inhib, CYP2C19 act, CYP2C9 act)
COc1ccc(CNC(=O)C(=O)NCC2CCCO2)cc1 (stereo not given)	none
COc1nc2ccc(C)cc2cc1-c1noc(-c2ccccc2)n1	none
O=C(Nc1nc(-c2nc3ccccc3s2)cs1)c1ccco1	none (no result: CYP2C19 inh, CYP2C9 inhib, CYP2C19 act, CYP2C9 act)
COc1ccc(-c2cc(C(F)F)n3ncc(C(=O)N4CCN5CCCC5C4)c3n2)cc1 (stereo not given)	none
COc1ccc2[nH]c(O)c(NC(C)=O)c2c1	CYP2C9 inhib 63
COc1ccc(C(=O)COC(=O)[C@H](C)Nc2ccc(C(F)(F)F)cc2[N+](=O)[O-])c(OC)c1	none
Cc1sc2ncn(CCC(=O)O)c(=O)c2c1C	CYP2C9 act 3.2
CCn1c(Cc2ccccc2)nnc1SCC(=O)Nc1nc2ccccc2s1	none
Cc1ccc(CNC(=O)CSc2nc3ccccc3c3nc(C)nn23)cc1	CYP2C9 act 2
Cc1onc(-c2ccccc2)c1C(=O)NCc1cccs1	none
CCOc1ccc(-n2c(SCC(=O)Nc3ccc(OC)cc3OC)nc3c(c2=O)SCC3)cc1	none
CCCOc1ccc2[nH]cc(C(=O)O)c(=O)c2c1	none
CCOC(=O)C1=C(CSc2nc(C)cc(C)c2C#N)OC(N)=C(C#N)C1c1ccccc1 (stereo not given)	CYP2C19 inh 75, CYP2C9 inhib 81, Cav32 inh -5.5
CCCCc1ccc(NS(=O)(=O)N(C)C)cc1	CYP2C19 inh 65, CYP2C9 inhib 94, Cav32 inh -4.3
COc1ccc2nc(NC(=O)CSc3nc(C)cc(=O)[nH]3)sc2c1	CYP2C9 inhib 51.8
CCOC(=O)/C(C#N)=C/c1ccc(OCC(=O)Nc2ccc(OC)cc2)c(OC)c1	CYP2C9 inhib 59
Cc1nonc1NCn1nnc2ccccc21	none
